# Laboratory results published in patent US20050164186, “Alteration of restriction endonuclease specificity by genetic selection” (published 2005).
# Molecular target: T1, BstYI NN1 (K133N/S172N) (Bacillus stearothermophilus, K133N,S172N)
# T1 chain: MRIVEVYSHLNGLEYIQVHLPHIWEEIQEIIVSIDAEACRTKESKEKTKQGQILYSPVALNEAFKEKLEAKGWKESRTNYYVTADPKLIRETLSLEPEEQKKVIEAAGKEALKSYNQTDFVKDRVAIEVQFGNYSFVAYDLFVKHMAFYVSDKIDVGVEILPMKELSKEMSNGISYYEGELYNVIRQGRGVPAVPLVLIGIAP
# Assay: cleavage_in_vitro; 60 C
# Details: label: radiolabel; dsDNA, one strand shown
sequence,measurement,value
AGATCC,cleavage activity,7 fold lower than AGATCT
